# Experimental data from the supplement of paper PMC8728848.
# Only a selection was taken, and the strongest signals are over-represented in it overall.
# B1: Awp1 (Candida glabrata) (protein)
# chain: MSLITIFAFLIKATLVLSLDILTPTTLTGDQTFNEDVSVVSSLTLNDGSQYLFNNLLQIAPSSASVTANALAAVSVFTFSLPPSSSLSNSGTLIISNSNTGPSTEQHIVITPNVMANTGTITLSLAHTNTDSSSTLIIDPVTFYNTGTINYESIGSETNDPSLTGNILSIGSSGRTLQNLGTINLNAANSYYLLGTITENSGSINVQKGFLYVNALDFIGNTINLSTTTALAFISPVSQVVRVRGVFFGNIIASVGSSGTFSYNTQTGILTVTTNGVYSYDIGCGYNPALMSGQQETLSFQGNPYDTFLVLVNQPIPSDLTCAAVSSSITPSSSVEPSSSVVPSSSVEPSSSVEPSSSVEPSSSVEPSSSVEPSSSVEPSSSVEPSSSVEPSSSVEPSSSVEPSSSVEPSSSVEPSSSVEPSSSVEPSSSVEPSSSVEPSSSVEPSSSVEPSSSVEPSSLIVPSSSVEPSSSVLPSSSVVPSSSVEPSTPPIPSSSVEPSSSVVPSSPAVPSSSVEPSTPPIPSSSVVSASVFDTSSTLPSSPSVPPSSVSPSTISTPSSSAAPSSFCPTCVSSGTPPAPSSSAIVPTSSAGGGNGGDNREPGAAGQPGAAGQPGAAGQPGAAGQPGAAGQPGAAGQPGAAGQPGAAGQPGAAGQPGAAGQPGAGFGVGSEQPTPGAGAGSGSADGNQSGTGSGTGNGQQGSGQAGSGQAGSGQEGSGQAGSGQAGSGQAGSGQAGSGQAGLDNTASGQSEGGQASAMDGDQSGRDGQSNSGSLLQPNAQQGTGSGTGSDIGADQASGESPGQIGDAQPGSGTDQSSGRHSLAAEARTSQSHSLAADARTRSTTRQTSVIAPDTAPGTASGTAPGTAPGTAVVTTFHGCGTVNHKGMINILLALALLVLL
# Tests used:
# Test in all cases: glycan array binding signal (z-score within array); higher = stronger binding
# Settings in all cases: glycan notation: IUPAC condensed, linker removed
# [1] = target: Fuc(a1-2)Gal(b1-3)GalNAc(b1-3)Gal(a1-4)Gal(b1-4)Glc
# Summary of the method: (§1)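 Columns mapping to the same glycan were averaged after glycan names were converted to IUPAC-condensed notation. The data come from 3228 arrays in the Consortium for Functional Glycomics database, limited to those with an available protein sequence. Binding is reported as a within-array Z-score averaged across arrays of one protein sequence and across linkers.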
# [2] = target: Fuc(a1-2)Gal(b1-3)GlcNAc(b1-2)Man(a1-3)[Fuc(a1-2)Gal(b1-3)GlcNAc(b1-2)Man(a1-6)]Man(b1-4)GlcNAc(b1-4)GlcNAc
# Summary of the method: as §1
# [3] = target: Fuc(a1-2)Gal(b1-3)GlcNAc(b1-3)Gal(b1-4)Glc
# Summary of the method: as §1
# [4] = target: Fuc(a1-2)Gal(b1-3)GlcNAc(b1-3)GalNAc
# Summary of the method: as §1
# [5] = target: Fuc(a1-2)Gal(b1-3)[Fuc(a1-4)]GlcNAc
# Summary of the method: as §1
# [6] = target: Fuc(a1-2)Gal(b1-3)[Fuc(a1-4)]GlcNAc(b1-3)[Gal(b1-4)GlcNAc(b1-6)]Gal(b1-4)Glc
# Summary of the method: as §1
# [7] = target: Fuc(a1-2)Gal(b1-4)GlcNAc(b1-3)Gal(b1-4)GlcNAc(b1-3)Gal(b1-4)GlcNAc
# Summary of the method: as §1
# [8] = target: Fuc(a1-2)Gal(b1-4)[Fuc(a1-3)]GlcNAc(b1-3)[Neu5Ac(a2-6)Gal(b1-4)GlcNAc(b1-6)]Gal(b1-4)Glc
# Summary of the method: as §1
# [9] = target: Fuc(a1-2)Gal3S(b1-4)GlcNAc
# Summary of the method: as §1
# [10] = target: Fuc(a1-2)[Gal(a1-3)]Gal(b1-3)GalNAc(b1-3)Gal(a1-4)Gal(b1-4)Glc
# Summary of the method: as §1
# [11] = target: Fuc(a1-2)[Gal(a1-3)]Gal(b1-3)GlcNAc
# Summary of the method: as §1
# [12] = target: Fuc(a1-2)[Gal(a1-3)]Gal(b1-4)GlcNAc(b1-3)GalNAc
# Summary of the method: as §1
# [13] = target: Fuc(a1-2)[GalNAc(a1-3)]Gal(b1-3)GalNAc(b1-3)Gal(a1-4)Gal(b1-4)Glc
# Summary of the method: as §1
# [14] = target: Fuc(a1-2)[GalNAc(a1-3)]Gal(b1-4)[Fuc(a1-3)]GlcNAc
# Summary of the method: as §1
# [15] = target: Fuc(a1-3)[Gal(b1-4)]GlcNAc(b1-2)Man(a1-3)[Fuc(a1-3)[Gal(b1-4)]GlcNAc(b1-2)Man(a1-6)]Man(b1-4)GlcNAc(b1-4)[Fuc(a1-6)]GlcNAc
# Summary of the method: as §1
# Gal(a1-4)Gal(b1-4)Glc = target: Gal(a1-4)Gal(b1-4)Glc
# Summary of the method: as §1
# Gal(a1-4)Gal(b1-4)GlcNAc = target: Gal(a1-4)Gal(b1-4)GlcNAc
# Summary of the method: as §1
# [16] = target: Gal(a1-4)Gal(b1-4)GlcNAc(b1-3)Gal(b1-4)Glc
# Summary of the method: as §1
# Gal(b1-2)Gal = target: Gal(b1-2)Gal
# Summary of the method: as §1
# [17] = target: Gal(b1-3)GalNAc(a1-3)[Fuc(a1-2)]Gal(b1-4)Glc
# Summary of the method: as §1
# [18] = target: Gal(b1-3)GalNAc(b1-4)[Neu5Ac(a2-3)]Gal(b1-4)Glc
# Summary of the method: as §1
# [19] = target: Gal(b1-3)GlcNAc(b1-2)[Gal(b1-3)GlcNAc(b1-6)]Man(a1-6)[Gal(b1-3)GlcNAc(b1-2)Man(a1-3)]Man(b1-4)GlcNAc(b1-4)GlcNAc
# Summary of the method: as §1
# [20] = target: Gal(b1-3)GlcNAc(b1-3)Gal(b1-4)GlcNAc(b1-6)[Gal(b1-3)GlcNAc(b1-3)]Gal(b1-4)Glc
# Summary of the method: as §1
# [21] = target: Gal(b1-3)[Neu5Ac(a2-6)]GalNAc
# Summary of the method: as §1
# [22] = target: Gal(b1-4)GlcNAc(a1-6)Gal(b1-4)GlcNAc
# Summary of the method: as §1
# [23] = target: Gal(b1-4)GlcNAc(b1-2)Man(a1-6)[GlcNAc(b1-2)Man(a1-3)]Man(b1-4)GlcNAc(b1-4)GlcNAc
# Summary of the method: as §1
# [24] = target: Gal(b1-4)GlcNAc(b1-2)[Gal(b1-4)GlcNAc(b1-4)]Man(a1-3)[Gal(b1-4)GlcNAc(b1-2)Man(a1-6)]Man(b1-4)GlcNAc(b1-4)GlcNAc
# Summary of the method: as §1
# [25] = target: Gal(b1-4)GlcNAc(b1-2)[Gal(b1-4)GlcNAc(b1-4)]Man(a1-3)[GlcNAc(b1-4)][Gal(b1-4)GlcNAc(b1-2)Man(a1-6)]Man(b1-4)GlcNAc(b1-4)GlcNAc
# Summary of the method: as §1
# [26] = target: Gal(b1-4)GlcNAc(b1-3)Gal(b1-4)GlcNAc(b1-3)Gal(b1-4)GlcNAc(b1-3)Gal(b1-4)GlcNAc(b1-2)Man(a1-3)[Gal(b1-4)GlcNAc(b1-3)Gal(b1-4)GlcNAc(b1-3)Gal(b1-4)GlcNAc(b1-3)Gal(b1-4)GlcNAc(b1-2)Man(a1-6)]Man(b1-4)GlcNAc(b1-4)[Fuc(a1-6)]GlcNAc
# Summary of the method: as §1
# [27] = target: Gal(b1-4)GlcNAc(b1-3)Gal(b1-4)GlcNAc(b1-6)[Gal(b1-3)]GalNAc
# Summary of the method: as §1
# [28] = target: Gal(b1-4)GlcNAc(b1-3)[Gal(b1-4)GlcNAc(b1-6)]Gal(b1-4)GlcNAc
# Summary of the method: as §1
binder,measurement,setting,value
B1,glycan array binding signal (z-score),[1],-0.191
same,glycan array binding signal (z-score),[2],3.11
same,glycan array binding signal (z-score),[3],-0.568
same,glycan array binding signal (z-score),[4],-0.915
same,glycan array binding signal (z-score),[5],0.456
same,glycan array binding signal (z-score),[6],2.29
same,glycan array binding signal (z-score),[7],0.341
same,glycan array binding signal (z-score),[8],0.4
same,glycan array binding signal (z-score),[9],0.168
same,glycan array binding signal (z-score),[10],-0.456
same,glycan array binding signal (z-score),[11],-0.399
same,glycan array binding signal (z-score),[12],-1.3
same,glycan array binding signal (z-score),[13],0.017
same,glycan array binding signal (z-score),[14],-1.15
same,glycan array binding signal (z-score),[15],2.28
same,glycan array binding signal (z-score),Gal(a1-4)Gal(b1-4)Glc,2.6
same,glycan array binding signal (z-score),Gal(a1-4)Gal(b1-4)GlcNAc,1.02
same,glycan array binding signal (z-score),[16],0.176
same,glycan array binding signal (z-score),Gal(b1-2)Gal,-1.15
same,glycan array binding signal (z-score),[17],3.43
same,glycan array binding signal (z-score),[18],-0.686
same,glycan array binding signal (z-score),[19],2.35
same,glycan array binding signal (z-score),[20],2.29
same,glycan array binding signal (z-score),[21],-0.433
same,glycan array binding signal (z-score),[22],3
same,glycan array binding signal (z-score),[23],0.086
same,glycan array binding signal (z-score),[24],-0.236
same,glycan array binding signal (z-score),[25],-0.307
same,glycan array binding signal (z-score),[26],2.42
same,glycan array binding signal (z-score),[27],0.7
same,glycan array binding signal (z-score),[28],-0.342
